# aSyn UTR act: Activators via SNCA 5'UTR binding, MLPCN. alpha-synuclein 5'UTR reporter, activators screen. activity score, % (tested at 7.5 µM), hits read low. 7.1% of 300,000 active; in the data active means activity score below about -60%
# Hits are given with their value; i = inactive. These entries were drawn from the full list.
SMILES,aSyn UTR act
CCOC(=O)c1ccc(Nc2ncnc3nc[nH]c23)cc1,-73
COc1ccc(-c2noc(-c3ccoc3C)n2)cc1OC,-132
Cc1c(NC(=O)c2ccccc2N)cccc1C(=O)O,-155
c1ccc2[nH]c(NCc3ccc4c(c3)OCO4)nc2c1,-180
CC1(C)CN=C(N(Cc2ccccc2)C(=O)Nc2ccccc2)S1,-154
c1ccc(-n2ncc3c(NCCN4CCCCC4)ncnc32)cc1,-133.1
CC(C)OCCCNC(=O)c1ccc(Br)cc1,-73.4
O=C(O)c1ccc(/C=N/N2CCN(c3ccccc3)CC2)cc1,-207
COC(=O)c1ccc(-c2ccc(F)cc2)nc1C,-192
O=C(Nc1cc(Br)ccc1O)c1cc(-c2cccs2)on1,-147
CCOC(=O)C(=Cc1ccc(Br)cc1)C(=O)OCC,-121
O=C(CSc1nc2ccccc2[nH]1)Nc1nc(-c2cccc(Br)c2)cs1,-85.3
CC(C)(C)S(=O)(=O)c1cnc2c(-c3ccc(Cl)cc3)cnn2c1N,-78
CC1CCc2c(sc(NC(=O)COC(=O)C3CCCO3)c2C#N)C1 (configuration not stated),-68.4
O=c1c2ccccc2nnn1CSc1nc2ccccc2[nH]1,-173
COC(=O)c1sc(NC(=O)COc2ccccc2C)nc1C,-90.5
C/C(=N\NC(=O)c1cc2ccccc2cc1O)c1ccccn1,i
Fc1cccc(Cl)c1CSc1nnc(-c2ccncc2)o1,-109.1
COc1cc2c(cc1OC)C(C)N(C(=O)c1cc(Cl)nc(Cl)c1)CC2 (configuration not stated),-105
CC1CCCCC1NC(=O)Cn1nnc2ccccc2c1=O (configuration not stated),i
CCOc1ccc(/C=N/NC(=O)Cc2cccs2)cc1,-85
CC(=O)c1ccc(NC(=O)CSc2nc(N3CCOCC3)nc(N3CCOCC3)n2)cc1,-73
COc1ccc(/C=C2\CCCC(C(=O)C(F)(F)F)=C2O)cc1,-67
CCC(=O)NCCc1nc2cc(NC(=O)c3ccc(OC)cc3)ccc2n1C,-119
O=C(Nc1ccc(Cl)cc1)Nc1cccc2nsnc12,-126
SMILES,aSyn UTR act
CCc1ccc(-c2cc(C(=O)Nc3c(C)n(C)n(-c4ccccc4)c3=O)c3ccccc3n2)s1,-68
O=C(c1ccco1)N1CCCN(Cc2cn[nH]c2-c2ccc(-c3ccccc3)cc2)CC1,-95
CSc1nc(O)c(N=Nc2ccc(F)cc2F)c(=O)[nH]1,-138
O=[N+]([O-])c1ccc(O)c2ncccc12,i
COc1ccc(C(=O)Nc2nc(-c3cccs3)cs2)cc1,-91
CCOC(=O)N1CCN(C(=O)CSCC(=O)Nc2nc(-c3ccc(OC)cc3)cs2)CC1,-96.8
COc1ccc2c(c1OC)C(=O)N(c1nccs1)C2,-111
COc1ccccc1C1=NOC(CN2C(=O)c3ccccc3S2(=O)=O)C1 (configuration not stated),-127
O=C(C(Cl)c1ccccc1)N1CCCC1 (configuration not stated),-112
CCCC(=O)Nc1nc2ccc(OCC)cc2s1,-105
O=C(Nc1cccc2nsnc12)c1ccc2c(c1)OCCO2,-212.8
O=C(NCc1cccs1)c1ccc2c(c1)OCCO2,-70
O=C(CCCC(=O)c1ccc(O)cc1)c1ccc(O)cc1,-71
CCOC(=O)c1cnc(NCc2ccccc2)nc1C,-73.1
COc1ccccc1-c1cc(C(=O)N2CCCC2)no1,-133
CCC(CC)NC(=O)/C=C/c1ccccc1Cl,-100.0
N#Cc1c(NC(=O)c2ccccc2)sc2c1CCC2,-288
Cc1c(CCOC(=O)CC23CC4CC(CC(C)(C4)C2)C3)sc[n+]1CC(=O)c1ccccc1,-65
O=C(NCc1ccc(F)cc1)Nc1cccc(Cl)c1,-149
C/C(=N/N1CCN(c2ccccc2)CC1)c1cccc([N+](=O)[O-])c1,-70
COc1ccc(-c2nc3cc(C)ccn3c2NCc2ccc3c(c2)OCO3)cc1,-111.8
COc1ccc(/C(C#N)=C/c2cccnc2)cc1,-70.6
CC(C)Sc1ccc(C(=O)Nc2ccc(F)cc2F)cn1,-140
O=C(CCSc1ccccc1)N1CCN(c2ccccc2)CC1,-137
Fc1ccc2nc(Nc3nc4c(F)cccc4s3)sc2c1,-235.2
SMILES,aSyn UTR act
CCc1ccc(NC(=O)c2cccnc2)cc1,-79
CCOCCOC(=O)c1[nH]c2c(c1C)C(=O)CC(c1cccs1)C2 (configuration not stated),i
CC(=O)c1cccc(NC(=O)c2csc3c2CCCCC3)c1,-67
COc1cc(C#CC#CCN2CCCCC2)ccc1O,-81
Cc1ccc(N2CS(=O)(=O)/C(=C/N(C)C)C2=O)cc1,-108
O=C(/C=C/c1cccs1)Nc1nc(-c2ccccc2)cs1,-246
Cn1ncc(Cl)c1C(=O)Nc1ccc2c(c1)CCC2,-138.1
O=C(Cc1ccccc1)Nc1nc(-c2cccs2)cs1,-136
CCCCCCCCSc1nnc(-c2ccc(OC)cc2)o1,i
O=[N+]([O-])c1cccc(/C=N/N2CCN(Cc3ccccc3)CC2)c1,-115
NC(=O)N/N=C/c1ccc(OCc2cccc(Cl)c2)cc1,-73
COc1ccc(S(=O)(=O)N[C@@H](C)C(=O)OCC(=O)Nc2cc3oc4ccccc4c3cc2OC)cc1,-129
O=C(Nc1c(Cl)ccc2nsnc12)c1ccc([N+](=O)[O-])o1,-202.7
O=C(Nc1ccc2c(c1)nc1n2CCN(Cc2ccccc2)C1)c1cccs1,-91
CC1CCc2nc(/C(C#N)=C/c3ccncc3)sc2C1 (configuration not stated),-113.6
CC1(C)CC(=O)/C(=N/Nc2ccc(Cl)cc2)CO1,-230.1
Cc1cccc(Oc2cc([N+](=O)[O-])cc3c2C(=O)Nc2ccccc2O3)c1,-68
O=C(NC(NC(=S)N1CCOCC1)C(Cl)(Cl)Cl)c1ccc(Cl)cc1 (configuration not stated),i
Cc1nn(-c2nnc(NC3CCCCC3)nn2)c(C)c1Br,-165
O=C(Cn1nnc2ccccc21)NCc1ccccc1,-100
C=CCOc1ccc2nc(NC(=O)OC)[nH]c2c1,i
CCOC(=O)CCSc1nc(C)c2cc(OC)ccc2n1,-123
COc1ccc(/C(C)=N/Nc2nncc3ccccc23)cc1,-113
O=C(Oc1ccc(Cl)cc1)N1CCCCC1,-110
COc1cc(C(=O)Oc2c(CN3CCOCC3)cc(Cl)c3cccnc23)cc(OC)c1OC,i
SMILES,aSyn UTR act
O=C(NC1CCCCC1)c1cc(-c2cccc(Cl)c2)on1,-235
Cn1c(-c2ccc3nc(N)sc3c2)nc2cc(N)ccc21,-72
COCCNC(=O)COc1ccc(Br)cc1Cl,-68
COc1cc(C(=O)Nc2ccc3c(c2)CCN3C(C)=O)cc(OC)c1OC,i
Cc1cc2nc(C3CCN(Cc4nnnn4Cc4ccccc4)CC3)[nH]c2cc1C,i
CS(=O)(=O)N1CCN(c2nc3ccc(Cl)cc3s2)CC1,-99
COc1ccc2cc(-c3[nH]ncc3CN3CCCCO3)ccc2c1,-105.5
Cc1cc(N)c(NC2=CC(=O)CC(C)(C)C2)cc1C,-108
CCC(CC)C(=O)Nc1cccc(C(=O)Nc2ccc3c(c2)OCO3)c1,-121
COc1cc(C(=O)Nc2ccc(C(C)=O)cc2)c(Br)c(OC)c1OC,-83
Oc1ccccc1NCC(O)Cn1ccc2ccccc21 (configuration not stated),-113
O=C1c2sc3nc4ccccc4n3c2C(=O)N1c1ccccc1Cl,-72
COc1ccc(NC(=O)CCn2cc(C)c3ccccc32)cc1,-76
O=C(NC(=S)N(CCc1ccccc1)CCc1ccccc1)c1ccco1,i
O=C(Nc1nc2ccccc2s1)C1CCN(S(=O)(=O)c2cc([N+](=O)[O-])ccc2Cl)CC1,-81
CSc1cccc(NC(=O)Nc2ccccc2)c1,-111
Clc1ccc(CSc2ccc(-c3ccccn3)nn2)cc1,-132
O=C(O)c1ccc(N=NN2CCCCCC2)cc1,-168
COC(=O)c1sccc1NC(=O)c1cc2c(s1)CCCC2,-133
Cc1nc(N2CCN(C(=O)c3ccco3)CC2)c2oc3ccccc3c2n1,-89
CCCOc1ccc(/C=N/NC(=S)Nc2ccccc2[N+](=O)[O-])c(O)c1,i
CCC(=O)n1nc(-c2ccc(Cl)cc2)nc1NCc1ccccc1,-93

# Compound activity: PubChem BioAssay, Broad Institute
